The text below walks through data of PubChem BioAssay (NCI).

What all share (assay): NCI-60 one-dose screen, 48 h (100 = growth as untreated, 0 = no growth, -100 = all killed)
Details in all cases: 10 µM unless noted

For assay [1], the system named is NCI-H23 lung.
Assay [2] concerns NCI-H226 lung.
In assay [3] the test system is NCI-H322M lung.
Assay [4] deals with HOP-62 NSCLC.
Assay [5] relates to HOP-92 NSCLC.
The test system of assay [6] is NCI-H522 lung.
The subject of assay [7] is A549/ATCC NSCLC.
For assay [8], the system named is 786-0 renal.
Assay [9] deals with COLO 205 colon.
The subject of assay [10] is DU-145 prostate.
Assay [11] has as its system K-562 leukemia.
Assay [12] relates to MALME-3M melanoma.
Assay [13] concerns MDA-MB-231 breast.
For assay [14], the system named is RXF 393 renal.
For assay [15], the system named is SF-268 CNS.
For assay [16], the system named is SF-295 CNS.
For assay [17], the system named is SF-539 CNS.
The subject of assay [18] is UACC-257 melanoma.
Assay [19] deals with M14 melanoma.
Assay [20] concerns NCI-H460 lung.

SMILES strings stand for the structures. About 83,000 compounds went through this panel and 20% of them were active in at least one assay; those are over-represented in the sample as a whole.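 For each line, cells grew in 96-well plates with the test compound present at a single concentration for 48 hours.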 A number with no mark means an inactive call. The source made the active and inactive calls. How the source made its calls: active means growth percent below 10; inactive means the rest.

On to `S=c1n(CNc2ccc(Cl)nn2)nc(-c2cc(Cl)cc(Cl)c2Cl)n1/N=C/c1ccc(Cl)cc1`, for which the growth in assay [1] was 88.5%; in assay [2], 96.1%; in [3], 74.9%; in [4], 81.6%; in assay [5] it was 34.3%; in [6], 72.2%. In addition, the growth in assay [7] is 138%; in assay [8], 81.9%; in assay [9], 132%; in assay [10], 109%; in assay [11] it was 71.7%; in assay [12] it was 89.3%. Besides, the growth in [13] was 92.9%; in assay [14], 149%; in assay [15], 107%; in assay [16], 70%; in assay [17], 101%; in assay [18], 106%. The growth in assay [19] is 55.8%.
Turning to `COc1ccc(C(=O)NC(=O)Nc2ccc3c(c2)NC(=O)/C3=C\c2[nH]c(C)c(C(=O)O)c2C)cc1`, the growth in [1] was 18.1%; in assay [2], 83.9%; in assay [3] it was 94.2%; in [4], 96.2%; in assay [5], -1.09% (active); in [6] it was 7.54% (active). In addition, the growth was 98% in assay [7]; 16.8% in assay [8]; 88.1% in assay [9]; 71.1% in [10]; 79.3% in assay [11]; 41.9% in assay [12]. Moreover, the growth in assay [13] is 86.8%; in assay [14], 49.1%; in assay [15] it was 61.4%; in assay [16] it was 105%; in assay [17], 72.9%; in assay [18] it was 107%. In [19], the growth was 90.5%.
Turning to `COc1ccccc1S(=O)(=O)Nc1ccc2c3c(cc(-c4ccoc4)nc13)C(=O)N2C`, the growth in [1] was 81.2%; in [2], 82.7%; in [3], 76.2%; in [4] it was 52.6%; in assay [5], 45.3%; in assay [6], 46.3%. In addition, the growth in [7] is 66.2%; in assay [8] it was 53.6%; in assay [9], 44.7%; in assay [10] it was 86.5%; in assay [12], 71.3%; in assay [13], 62.8%. Besides, the growth in assay [14] was 85.3%; in [15], 84.1%; in [16], 56.9%; in assay [17] it was 63.2%; in assay [18], 58.7%; in assay [19] it was 53.1%.
Turning to `COc1ccc(OCC(O)CN2CCN(c3ccc(Cl)cc3)CC2)cc1` (stereo not given), the growth in [1] is 228%; in assay [2], 86.3%; in assay [3], 89.6%; in [4], 103%; in assay [5], 97.9%; in [6], 74.3%. In addition, the growth is 93.2% in assay [7]; 151% in [8]; 95.7% in assay [9]; 112% in assay [10]; 105% in assay [11]; 106% in assay [12]. The growth is 88.1% in assay [13]; 98% in [14]; 105% in assay [15]; 92.1% in [16]; 95.5% in assay [17]; 81.9% in [18]. Further, the growth in [19] is 102%.
For `C#CCn1c(-c2cc(OC)c(OC)cc2Br)nc(-c2ccccc2)c1-c1ccccc1`, the growth in [1] was 42.5%; in [2], 66%; in assay [3], 28.6%; in assay [4] it was 72.8%; in assay [5], 41.9%; in assay [6], 17.4%. The growth in assay [7] is 31.2%; in assay [8], 48.8%; in assay [9], 8.73% (active); in assay [10] it was 63.9%; in assay [11], 15.1%; in [12], 29.3%. Further, the growth in assay [13] was 45.7%; in [14] it was 41.3%; in [15], 70%; in assay [16] it was 21.6%; in [17], 62.7%; in assay [18], 59.2%. For the same compound, the growth in assay [19] is 16.1%.
On to `CCCCn1c(-c2cccc(OC)c2)nc2cc(OC)c(OC)cc2c1=O`, for which the growth in assay [1] was 87.3%; in assay [3] it was 197%; in assay [4], 45.7%; in assay [20], 115%; in assay [5], 83.1%; in assay [6], 92.4%. Besides, the growth in [7] is 11.3%; in assay [9] it was 117%; in assay [10], 93.4%; in assay [11], 77.9%; in assay [12], 252%; in assay [13], 89.2%. Also, the growth is 95.4% in assay [15]; 99.5% in assay [16]; 108% in [17]; -16.6% (active) in [18]; 107% in assay [19].
For the compound `COc1ccc(C2CC(c3cc(Cl)c(C)cc3OC)=NN2c2ccc(S(N)(=O)=O)cc2)cc1OC` (stereo not given), the growth in assay [1] was 75.8%; in assay [3], 104%; in assay [4] it was 87.8%; in [20], 89.8%; in assay [5] it was 101%; in assay [6] it was 74.3%. In addition, the growth in [7] is 73.2%; in [8] it was 92.3%; in assay [9] it was 101%; in [10], 106%; in [12] it was 101%; in [13], 84.6%. Also, the growth is 77.7% in assay [14]; 90.1% in assay [15]; 123% in [16]; 103% in assay [17]; 87.2% in assay [18].
As to `CC12CCC3C(CCC4CC(O)CCC43C)C1C/C(=C/O)C(=O)O2` (stereo not given), the growth was 98.7% in assay [1]; 107% in [3]; 99.1% in assay [4]; 99.6% in [5]; 84.2% in [6]; 100% in assay [7]. The growth in assay [8] was 111%; in assay [9], 105%; in [10], 108%; in [11], 102%; in assay [12], 134%; in [13] it was 106%. In addition, the growth in assay [14] was 99.8%; in [15], 101%; in assay [16], 105%; in [17], 113%; in assay [18] it was 92.6%; in assay [19], 105%.
For `O=C(NCCNc1nccc(-c2c(-c3cccc(O)c3)nc3sccn23)n1)c1ccccc1O`, the growth in assay [1] is 57.4%; in [3] it was 72.3%; in assay [4] it was 114%; in assay [20], 57%; in assay [5] it was 59.9%; in assay [6] it was 29%. Further, the growth is 43.3% in assay [7]; 64.6% in assay [8]; 66.5% in assay [9]; 67.2% in [10]; 40.5% in assay [11]; 14.6% in [12]. Moreover, the growth in [13] is 48.4%; in assay [14], 50.9%; in assay [15] it was 62.5%; in [16] it was 46.4%; in assay [17], 61.9%; in assay [18], 14.8%. The growth in assay [19] was 16.7%.
For the compound `NC(=S)NNC1CCCCC1`, the growth in assay [1] is 97.6%; in assay [3], 87.7%; in assay [4], 83.2%; in [20], 104%; in [5], 88.7%; in assay [6] it was 72.3%. The growth in assay [7] is 74.5%; in assay [8], 99.3%; in [9], 100%; in assay [10], 109%; in assay [11] it was 87.6%; in [12], 97.3%. For the same compound, the growth in [13] was 92.1%; in assay [14], 107%; in [15], 97.4%; in assay [16], 96.4%; in assay [17], 96.4%; in [18], 80.1%. For the same compound, the growth in assay [19] is 98.4%.
Regarding `CC(=O)n1cc(/C=C2\N=C(c3ccc(Cl)cc3)N(c3ccc(S(=O)(=O)Nc4nccs4)cc3)C2=O)c2ccccc21`, the growth in assay [1] is 89%; in [3], 85.8%; in [4], 97.6%; in assay [20], 82.1%; in [5] it was 95.9%; in [6], 60%. In addition, the growth in assay [7] is 91%; in assay [8], 88.6%; in assay [9], 115%; in assay [10] it was 102%; in assay [11] it was 59.6%; in assay [12] it was 120%. In addition, the growth was 95.5% in assay [13]; 86.7% in assay [14]; 83% in [15]; 85.6% in [16]; 90.6% in [17]; 99.7% in assay [18]. For the same compound, in [19], the growth was 83.4%.
Turning to `Cc1ccc(-c2cc(-c3nnc(SCC(=O)c4ccccc4)o3)c3ccccc3n2)cc1`, the growth in assay [1] is 97.1%; in assay [3], 90.3%; in [4] it was 108%; in assay [20], 98.3%; in assay [5], 96.6%; in assay [6], 87.7%. The growth in assay [7] was 91.4%; in assay [8], 92.8%; in assay [9], 111%; in assay [10], 95.2%; in [11], 93.2%; in [12], 107%. The growth in assay [13] was 117%; in [15], 88.9%; in [16] it was 99.1%; in assay [17], 94.2%; in [18] it was 114%; in assay [19], 97.2%.
As for `COc1cc(-c2nc3ccccc3s2)ccc1OCc1nc2n(n1)S(=O)(=O)c1ccccc1N2c1ccccc1`, the growth was 109% in assay [1]; 92.9% in assay [3]; 88.2% in assay [4]; 70.8% in assay [5]; 85.4% in [6]; 110% in [7]. For the same compound, the growth in assay [8] was 95.1%; in assay [9], 113%; in [10], 110%; in assay [11], 81.7%; in assay [12], 66.7%; in [13] it was 79.5%. Besides, the growth in assay [14] is 114%; in assay [15], 102%; in [16], 107%; in assay [17] it was 104%; in assay [18] it was 112%; in [19], 120%.
Regarding `CCCCNC(=O)Oc1ccc(/C(=C(/CC)Cc2ccccc2)c2ccc(OCCCN(C)C)cc2)cc1`, the growth in [1] is 91.7%; in [3], 83.1%; in assay [4], 96.1%; in assay [20] it was 63.7%; in assay [5], 43.8%; in [6] it was 88.1%. The growth in [7] is 69.5%; in [8] it was 71.2%; in assay [9], 20.5%; in assay [10], 89.2%; in assay [12] it was 93.4%; in [13], 78.9%. Besides, the growth in [14] was 70.7%; in assay [15] it was 77.8%; in [16] it was 94.9%; in assay [17] it was 88.5%; in [18], 104%; in [19] it was 81.8%.
As to `O=C(Nc1ccc(F)cc1)Nc1ccc(Cl)c([N+](=O)[O-])c1`, the growth in assay [1] is -1.96% (active); in [3], 28.4%; in assay [4], 38.8%; in assay [20], 3.03% (active); in assay [5], -8.16% (active); in [6], 2.42% (active). The growth in assay [7] was 17.1%; in assay [8], 26.7%; in assay [9], 12%; in [10], 18.9%; in assay [12], 27.4%; in [13], 40%. Further, the growth in [14] is 51.1%; in assay [15] it was 32.7%; in assay [16], 8.17% (active); in assay [17], 36.2%; in assay [18] it was 34.9%; in assay [19], 24%.
